# Source: the supplement of paper PMC10941209
# Test system: HFF
# Assay: cell viability relative to DMSO control; higher = less cytotoxic
# Details: 1 µM; 72 h
# Experimental: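 Single-dose cytotoxicity screen of the MMV Pandemic Response Box at 1 uM on human foreskin fibroblasts (HFF), 72 h at 37 C. Viability measured by MTT (OD 550 nm) and normalised to the DMSO control (% survival).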
row,SMILES,cell viability
1,C[C@H]1CC[C@]2(NC1)O[C@H]1C[C@H]3[C@@H]4CC[C@H]5C[C@@H](O)CC[C@]5(C)[C@H]4CC[C@]3(C)[C@H]1[C@@H]2C,73.1%
2,CC(C)Oc1cccc(NC(=O)c2ccccc2C(F)(F)F)c1,70.5%
3,COc1cc(C(C)(C)CCCC(C)C)cc(OC)c1OC,61%
4,CCN1CCN(Cc2nc3ccc([N+](=O)[O-])cc3c(=O)n2-c2ccccc2F)CC1,62.2%
5,NC1(C(=O)O)CCP(=O)(O)CC1 (stereo not drawn),63.1%
6,COC(=O)Nc1nc2ccccc2[nH]1,66.4%
7,CCCCc1ccc(C(=O)O)nc1,56.4%
8,Nc1c(C(=O)NCc2ccco2)c2nc3ccccc3nc2n1CCN1CCCCC1,64.1%
9,COc1ccccc1CN[C@H]1C2CCN(CC2)[C@H]1C(c1ccccc1)c1ccccc1,58.7%
10,CN1C(=O)C(c2ccccc2)C(=O)N(c2ccccc2)c2cc(C(F)(F)F)ccc21 (stereo not drawn),66.3%
11,O=C(NC12CC3CC(CC(C3)C1)C2)c1cc2ccccc2[nH]1,83.6%
12,C[C@@]1(O)[C@H](O)[C@@H](CO)O[C@H]1n1ccc2c(N)ncnc21,68.5%
13,C[N+]1(C)CCCC(OC(=O)C(O)(c2ccccc2)c2ccccc2)C1 (stereo not drawn),69.6%
